Screening results from PubChem.
Most compounds without a hit are left out; they make up all but 21% or so of the library.
RORgamma inh: qHTS for inhibitors of ROR gamma transcriptional activity; Drosophila S2 Gal4-RORgamma UAS-luciferase reporter, 20 h; Potency, µM (top dose mostly 53.6 µM), without a hit: top-dose activity change, negative = inhibition, hits mostly inhibitors; 310,000 tested, 5.4% active; AID 2551, 2010; also: potency is read from the fitted curve at half-maximal effect; nearly all actives have a fitted effect of over 60% in size
Target sequence (P51450 whole entry, looked up, the tested form may be a part): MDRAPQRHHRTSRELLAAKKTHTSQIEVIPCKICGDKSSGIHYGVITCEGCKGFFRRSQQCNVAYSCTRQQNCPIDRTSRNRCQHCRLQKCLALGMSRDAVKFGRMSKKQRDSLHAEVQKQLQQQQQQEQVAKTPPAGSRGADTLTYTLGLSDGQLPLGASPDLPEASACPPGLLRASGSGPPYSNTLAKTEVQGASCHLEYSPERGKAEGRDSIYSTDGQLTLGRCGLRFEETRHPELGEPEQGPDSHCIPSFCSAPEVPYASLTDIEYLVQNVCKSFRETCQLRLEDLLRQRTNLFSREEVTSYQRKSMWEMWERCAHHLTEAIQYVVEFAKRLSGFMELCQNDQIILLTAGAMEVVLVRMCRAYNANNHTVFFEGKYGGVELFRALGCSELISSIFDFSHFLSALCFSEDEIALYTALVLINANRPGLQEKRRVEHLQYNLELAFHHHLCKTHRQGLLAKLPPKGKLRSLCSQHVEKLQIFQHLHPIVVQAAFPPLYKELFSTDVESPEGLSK
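Schneider cells (Drosophila), stable Gal4 DBD–ROR gamma + UAS-luc; 1 hr cmpd preincubation; Cu2+ induction 700 uM final; 20 hr ambient; luminescence.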
ELG1 DNA repair: qHTS screen for small molecules that inhibit ELG1-dependent DNA repair in human embryonic kidney (HEK293T) cells expressing luciferase-tagged ELG1; Potency, µM (top dose mostly 46.1 µM), inactives show at the highest dose activity change, negative = inhibition, hits mostly inhibitors; HEK293T ELG1-luciferase reporter, luminescence, 16 h; DNA damage induced by 5-fluorouridine; 330,000 tested, 2.3% active; also: potency is read from the fitted curve at half-maximal effect; nearly all actives have a fitted effect of over 55% in size
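HEK293T cells expressing luciferase-tagged ELG1 (2,000/well) received 5-Fluorouridine plus compound or DMSO for 16 hr at 37 °C. Luciferase was read by ONE-Glo luminescence after 30 min at room temperature.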
DT40 TDP1 CPT: qHTS for Inhibitors of human tyrosyl-DNA phosphodiesterase 1 (TDP1): qHTS in cells in presence of CPT | chicken DT40 Tdp1-/-;hTDP1 cells + 20 nM CPT, ATP luminescence, 48 h | Potency, µM (top dose mostly 46.2 µM), for the others: at the top dose activity change, negative = growth inhibition, most hits filed as inhibitors | 420,000 tested, 12% active | AID 686979, 2013; also: potency is read from the fitted curve at half-maximal effect; nearly all actives have a fitted effect of over 55% in size
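Chicken DT40 Tdp1-/- cells complemented with human TDP1, 400 cells/well, exposed to compounds plus 20 nM camptothecin for at least 48 h at 37 C; viability read as ATP content by CellTiter-Glo luminescence.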
DT40 TDP1 no CPT: qHTS for Inhibitors of human tyrosyl-DNA phosphodiesterase 1 (TDP1): qHTS in cells in absence of CPT. DT40 Tdp1-/- hTDP1 cells, no CPT, ATP luminescence, 48 h. 420,000 tested, 15% active. Potency, µM (doses to about 46.2 µM), for the others: at the highest dose activity change, negative = growth inhibition, usual class: inhibitors; also: potency is read from the fitted curve at half-maximal effect; nearly all actives have a fitted effect of over 55% in size
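Cells were dispensed at 400 per well, compounds added by pin tool, plates incubated ≥48 hr at 37 °C, then CellTiter-Glo added for 30 min at room temperature before luminescence reading. Line: DT40 Tdp1-/- complemented with hTDP1; camptothecin omitted.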
VP16 counter: VP16 counterscreen qHTS for inhibitors of ROR gamma transcriptional activity | Drosophila S2 Gal4-VP16 UAS-luciferase, luminescence, 20 h | Potency, µM (highest dose often 53.6 µM), without a hit: at the top dose activity, negative = inhibition, actives largely listed as inhibitors | 310,000 tested, 3.5% active | AID 2546, 2010;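 also: Gal4-VP16 expression switched on by copper sulfate through the metallothionein promoter; potency is read from the fitted curve at half-maximal effect; nearly all actives have a fitted effect of over 50% in size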
IL-1B inflam inh: qHTS for Inhibitors of Inflammasome Signaling: IL-1-beta AlphaLISA Primary Screen. THP-1 LPS/ATP IL-1B secretion, AlphaLISA, 16 h; hits give low values. activity change, % at 57.5 µM. 360,000 tested, 4.7% active; in the data active = activity change below about -50%; inconclusive = mostly about -30% to -49%
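THP-1 cells pretreated 1 hr with compounds (up to 57.5 uM final), then stimulated with LPS (250 ng/mL final) plus ATP (1.25 mM final); secreted IL-1B measured by AlphaLISA after 16 hr, decreased signal indicating inhibition.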
* = called active by the depositor; ? = inconclusive; . = no result shown; [ ] = dose if it differs, or a comment. Unless noted, calls follow the shape of the dose curve; as a rule, active = well fitted curve in the direction sought with a large enough effect; inconclusive = small, poorly fitted or top-dose-only effect, or another doubt; inactive = no such curve, though single readings can be large; an effect the other way counts as inactive or inconclusive. % is scaled to controls: 0 for no effect and ±100 for the full control effect.

SMILES	RORgamma inh	ELG1 DNA repair	DT40 TDP1 CPT	DT40 TDP1 no CPT	VP16 counter	IL-1B inflam inh
C/C(O)=C(\C#N)c1nnc2n1CCCCC2	?	17.8%	20.5%	10.0%	3.8%	11.5
CCC12CC1(C(=O)OC)C(=O)N1CCc3c([nH]c4ccccc34)C12 (stereo not given)	.	.	1.1%	-12.9%	.	-58.9*
N#Cc1ccc(OCC(=O)NC2=NCCS2)cc1	34.7%	24.6%	-0.7%	?	-9.2%	-1.0
CCCOC(=O)c1ccc(NC(=O)CSC2=Nc3ccccc3C3CC=NN23)cc1 (stereo not given)	?	?	23.1µM*	?	-2.8%	44.5
COc1cccc(NC(=O)CN(C)C(=O)c2cn(-c3ccccc3)nc2-c2cccs2)c1	.	?	?	?	.	-52.8*
COc1ccc2c(c1)OC[C@H]1[C@H]2N2C(=O)c3cc(Cl)ccc3NC(=O)[C@@]2(C)[C@H]1c1ccccc1	.	21.5%	?	?	.	?
CN(C)CC[n+]1ccc(C(=O)c2ccccc2)cc1	17.3%[1.91 µM]	-23.2%	4.11µM*	2.59µM*	6.2%	6.6
COC(=O)[C@@]1(Cc2ccc(OC)cc2)[C@H]2c3cc(C(=O)N(C)C)n(Cc4nc5ccccc5[nH]4)c3C[C@H]2CN1C(=O)c1ccccc1	40.5%	.	.	.	-19.4%	.
CC(=O)N1CCCC1c1nc2ccccc2n1Cc1cccc(C)c1 (stereo not given)	.	.	-6.8%	?	.	.
Cc1cc(C)c[n+](CC(=O)c2ccc(-c3ccccc3)cc2)c1	18.3%	?	18.4µM*	?	-4.2%	-7.5
CCOc1ccc2nc(NC(=O)c3nc(SCc4ccccc4C)ncc3Cl)sc2c1	.	.	13µM*	2.91µM*	.	.
Cc1nnn(C23CC4CC(CC(C4)C2)C3)n1	-20.7%	.	-10.4%	-20.8%	1.3%	-2.0
CCOC(=O)c1c(C)oc2ccc(OCc3cc(C(=O)OC)oc3C)cc12	-19.3%	-7.8%	18.4µM*	13µM*	14.3%	-17.0
CCc1nc2c(OCc3ccccc3)cccn2c1N(C)C(=O)Nc1ccccc1OC	.	.	?	?	.	-3.6
CCCNC(=O)OC[C@@H]1O[C@H](CCON=C(C)C)C=C[C@@H]1Oc1ccc(OC)cc1	1.4%[10 µM]	.	.	.	-0.6%[10 µM]	.
Cc1ccc(CN2CCCN(CC(=O)Nc3ccc(C)cc3C)S2(=O)=O)cc1	.	.	?	14.6µM*	.	.
CCC(CC)Nc1ccc(C(CC(N)=O)NC(=O)c2ccccc2)cc1[N+](=O)[O-] (stereo not given)	19.0%	?	16.4µM*	14.6µM*	-10.0%	-1.9
Cc1cc(-c2nnc(SCC(=O)Nc3nccs3)o2)no1	15.8µM*	?	-0.4%	18.7%	?	-8.0
Brc1[nH]nc2ccccc12	25.3%	-3.5%	-21.1%	-2.3%	-1.0%	27.8
COc1ccc2c(c1)CC/C(=C\c1ccc(OC)c(Cn3cccn3)c1)C2=O	2.5%	?	18.4µM*	25.9µM*	1.7%	-51.7*
CC(C)CNC(=S)NC1CCCC1	10µM*	-0.8%	-22.8%	-25.1%	?	5.1
COc1ccc(NC(=O)c2cc3ccc(O)cc3o/c2=N\O)cc1	0.0631µM*	?	4.11µM*	?	0.1µM*	?
CC1CC(C)(C)NC(=S)N1CC(=O)N1CCN(Cc2ccccc2)CC1 (stereo not given)	-18.6%	-12.7%	1.4%	4.6%	5.2%	16.5
CCOC(=O)c1c(C)[nH]c(C(=O)OC(C(=O)N(C)C)c2ccccc2)c1C (stereo not given)	.	.	10µM*	10µM*	.	.
CCc1ccc(N2C(=O)C3CCCN3C2=S)cc1 (stereo not given)	-4.4%	12.1%	6.5%	?	8.1%	-14.6
SMILES	RORgamma inh	ELG1 DNA repair	DT40 TDP1 CPT	DT40 TDP1 no CPT	VP16 counter	IL-1B inflam inh
O=C(COC(=O)c1ccc(O)cc1)Nc1ccc2c(c1)OCCO2	.	?	10.3µM*	3.26µM*	.	7.3
CCN(CC)CCNC(=O)C1CCCN(c2ncnc3onc(C)c23)C1 (stereo not given)	.	.	0.3%	-5.3%	.	.
CC1Cc2ccccc2N1C(=O)CCn1cccn1 (stereo not given)	1.5%	15.3%	-2.6%	?	20.9%	14.9
Clc1ccc(OCCCNCc2ccccc2)c(Br)c1	0.3%	28.0%	14.6µM*	16.4µM*	-7.2%	.
COc1ccc(NC(=S)N(Cc2ccccn2)Cc2ccccc2Cl)cc1	5.62µM*	?	10.1%	-1.1%	-14.8%[10 µM]	-3.1
NC1=NC[C@@H](Cc2ccc(O)cc2)N1CCc1cccc(F)c1	-8.6%	19.9%	?	-52.2%	-3.4%	0.0
CC1CCN(C(=O)c2ccc(NS(=O)(=O)c3ccccc3)cc2)CC1	23.3%	16.8%	-4.2%	-7.8%	13.9%	5.8
CCOc1ccc2nc(N(CCCN(C)C)C(=O)c3ccc4c(c3)CCCC4)sc2c1	-13.3%	0.1%	?	?	-25.0%	-58.2*
Cc1cccc(C)c1Nc1nc2ccccc2nc1NS(=O)(=O)c1ccccc1	.	.	?	-14.8%	.	.
CCCOc1ccc(C(=O)Nc2ccc3nn(-c4ccc(OC)c(Cl)c4)nc3c2)cc1	.	.	-21.8%	?	.	.
O=C(NC1CCCCC1)C(C1CC1)n1c(=O)c(-c2ccccc2)nc2ccccc21 (stereo not given)	.	.	?	16.4µM*	.	-10.2
Cc1ccc(N2C(=O)CC(Sc3nc(C)cc(C)n3)C2=O)cc1 (stereo not given)	?	?	7.31µM*	8.2µM*	-22.6%	43.0
CCCSCCCNC(=O)c1ccc(Cn2c(=O)c3cccn3c3cccnc32)cc1	.	.	1.6%	-23.5%	.	.
C#CCNC(=O)C1=C[C@@H](c2ccc(Br)cc2)[C@H](CCCO)[C@@H](OCC)O1	25.1%	-1.0%	14.6µM*	14.6µM*	-11.7%	17.2
Cc1ccccc1C(=O)Nc1cccc(-c2cn3ccccc3n2)c1	-7.3%	?	?	?	1.8%[10 µM]	-79.9*
CCc1ccccc1NC(=O)CC(c1ccc(F)cc1)N1Cc2ccccc2C1=O (stereo not given)	.	.	23.1µM*	23.1µM*	.	.
CC(C)(C)[C@H]1C=C(C(=O)N2CCN(Cc3ccc4c(c3)OCO4)CC2)O[C@@H](OCCCCO)C1	37.9%	0.4%	?	-18.5%	-5.3%	?
C[C@@]12C(=O)OC(=O)[C@]1(C)[C@H]1CC[C@@H]2O1	-13.0%[2.98 µM]	.	.	.	5.01µM*	.
